Active and inactive are the calls of the source. Unless noted, the rule behind the calls is not given here.
Key:
[1] = compounds binding Alexa647 anti-His antibody – biochemical, small-molecule microarray, 635 nm fluorescence, artefact control for SMM control protein annotation, primary screen (AID 1128); conditions: higher = more signal;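 note: score merges feature fluorescence with signal-to-noise for each printed compound spot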
[2] = system: Human papillomavirus type 1a E7 protein (residues 1-88); assay: HPV1a E7 small-molecule binders, primary screen, biochemical, small-molecule microarray, residues 1-88, 635 nm (AID 1129); conditions: small-molecule microarray binding, fluorescence 635 nm; higher = more signal
[3] = molecular target: Focal adhesion kinase 1 (Homo sapiens) (UniProt Q05397); assay: PTK2 protein binding on printed compound slides – biochemical, small-molecule microarray, 635/667 nm fluorescence, BSA, DTT, primary screen (AID 1130); conditions: 635 nm fluorescence, higher = more signal;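 note: composite of spot emission at 667 nm and signal to noise over triplicate slides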
Focal adhesion kinase 1 (Homo sapiens), sequence (Q05397 whole entry, looked up): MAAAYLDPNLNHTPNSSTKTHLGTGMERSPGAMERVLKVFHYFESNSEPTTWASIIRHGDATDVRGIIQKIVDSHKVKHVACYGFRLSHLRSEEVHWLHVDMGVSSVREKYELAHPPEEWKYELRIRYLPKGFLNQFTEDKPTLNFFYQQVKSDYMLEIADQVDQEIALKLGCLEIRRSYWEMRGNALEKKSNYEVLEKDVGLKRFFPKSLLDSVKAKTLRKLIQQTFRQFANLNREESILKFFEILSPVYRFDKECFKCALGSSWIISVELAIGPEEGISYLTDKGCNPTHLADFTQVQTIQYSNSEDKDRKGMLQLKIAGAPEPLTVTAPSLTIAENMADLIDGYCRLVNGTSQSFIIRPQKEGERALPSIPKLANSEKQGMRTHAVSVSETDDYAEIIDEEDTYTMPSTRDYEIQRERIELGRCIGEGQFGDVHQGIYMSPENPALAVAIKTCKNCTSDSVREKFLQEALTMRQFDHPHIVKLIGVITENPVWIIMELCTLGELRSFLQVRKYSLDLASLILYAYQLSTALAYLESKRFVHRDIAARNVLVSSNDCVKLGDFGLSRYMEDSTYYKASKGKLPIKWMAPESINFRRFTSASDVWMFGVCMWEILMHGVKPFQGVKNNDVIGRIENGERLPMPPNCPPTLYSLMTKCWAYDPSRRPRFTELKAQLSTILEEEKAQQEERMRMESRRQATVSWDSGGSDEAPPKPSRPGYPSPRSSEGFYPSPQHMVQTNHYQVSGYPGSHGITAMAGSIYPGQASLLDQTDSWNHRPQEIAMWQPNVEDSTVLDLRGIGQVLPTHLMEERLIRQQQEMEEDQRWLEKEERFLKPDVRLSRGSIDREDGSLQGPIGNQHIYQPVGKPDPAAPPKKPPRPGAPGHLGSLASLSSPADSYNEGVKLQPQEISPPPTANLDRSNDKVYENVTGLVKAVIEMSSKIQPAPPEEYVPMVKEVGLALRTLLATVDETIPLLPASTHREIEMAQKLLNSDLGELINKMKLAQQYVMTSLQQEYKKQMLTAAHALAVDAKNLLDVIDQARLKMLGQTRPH

[4] = system: Fibrinogen (Alexa647-labelled); assay: Alexa647-fibrinogen binding to printed small molecules – biochemical, small-molecule microarray, 635/667 nm fluorescence, artefact control for SMM control-protein annotation, profiling panel (AID 1131); conditions: fibrinogen-A647 binding fluorescence, higher = more signal;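 note: z-score merges 667 nm fluorescence with per-spot signal-to-noise over triplicate slides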
[5] = molecular target: Follistatin (Homo sapiens) (UniProt P19883); assay: FST protein binding to printed compounds – biochemical, small-molecule microarray, 635/667 nm fluorescence, primary screen (AID 1132); conditions: 635 nm fluorescence, higher = more signal
Follistatin (Homo sapiens), sequence (P19883 whole entry, looked up): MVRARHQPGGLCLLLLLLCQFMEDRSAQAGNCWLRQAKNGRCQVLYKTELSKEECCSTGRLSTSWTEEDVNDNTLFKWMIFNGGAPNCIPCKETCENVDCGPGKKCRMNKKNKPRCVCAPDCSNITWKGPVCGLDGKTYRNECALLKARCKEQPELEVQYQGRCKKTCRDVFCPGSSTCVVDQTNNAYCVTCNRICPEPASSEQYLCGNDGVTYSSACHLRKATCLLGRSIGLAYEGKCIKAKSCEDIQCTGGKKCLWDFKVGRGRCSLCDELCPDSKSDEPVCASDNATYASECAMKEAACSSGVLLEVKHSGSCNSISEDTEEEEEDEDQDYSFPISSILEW

[6] = molecular target: Fibroblast growth factor 2 (Homo sapiens) (UniProt P09038); assay: basic fibroblast growth factor binding to printed compounds – biochemical, small-molecule microarray, 635/667 nm fluorescence, primary screen (AID 1133); conditions: FGF2, fluorescence 635/667, higher = more signal
Fibroblast growth factor 2 (Homo sapiens), sequence (P09038 whole entry, looked up): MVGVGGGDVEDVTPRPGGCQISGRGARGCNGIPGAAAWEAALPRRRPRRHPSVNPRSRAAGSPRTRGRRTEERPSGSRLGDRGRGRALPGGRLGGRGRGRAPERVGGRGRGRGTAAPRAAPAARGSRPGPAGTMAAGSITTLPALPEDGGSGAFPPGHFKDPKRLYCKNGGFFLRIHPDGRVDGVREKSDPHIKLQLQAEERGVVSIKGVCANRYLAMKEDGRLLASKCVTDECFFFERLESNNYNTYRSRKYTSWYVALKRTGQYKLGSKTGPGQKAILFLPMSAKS

[7] = JC-1 mitochondrial potential readout, lung cancer cells – cell-based, A549, JC-1 fluorescence, basal, 24 h, 100 nL, profiling panel (AID 1138); conditions: higher = more signal;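 note: A549 lung adenocarcinoma cells under basal conditions with no added stimulus; test concentration not given here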
Lefty1 = Lefty1 protein binding to printed compounds – biochemical, small-molecule microarray, 635/667 nm fluorescence, primary screen (AID 1139); conditions: fluorescence 635/667, higher = more signal
[8] = system: wheat germ agglutinin (Triticum aestivum), Alexa647-labelled; assay: Alexa647-WGA lectin binding to printed small molecules – biochemical, small-molecule microarray, 635/667 nm fluorescence, artefact control for SMM control-protein annotation, profiling panel (AID 1140); conditions: WGA-A647 binding, 635 nm fluorescence, higher = more signal;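 note: score merges 667 nm feature emission with signal to noise over triplicate slides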
[9] = molecular target: Luciferin 4-monooxygenase (Photinus pyralis) (UniProt P08659); assay: inhibition of purified Photinus pyralis luciferase – biochemical, luminescence, purified enzyme, 2006 set, primary screen (AID 1141); conditions: purified firefly luciferase, SteadyGlo luminescence, 30 min; higher = more signal, called active from +8 up or from −8 down;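 note: cell-free assay with purified firefly luciferase at 100 ng per well in PBS; test concentration not given here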
Luciferin 4-monooxygenase (Photinus pyralis), sequence (P08659 whole entry, looked up): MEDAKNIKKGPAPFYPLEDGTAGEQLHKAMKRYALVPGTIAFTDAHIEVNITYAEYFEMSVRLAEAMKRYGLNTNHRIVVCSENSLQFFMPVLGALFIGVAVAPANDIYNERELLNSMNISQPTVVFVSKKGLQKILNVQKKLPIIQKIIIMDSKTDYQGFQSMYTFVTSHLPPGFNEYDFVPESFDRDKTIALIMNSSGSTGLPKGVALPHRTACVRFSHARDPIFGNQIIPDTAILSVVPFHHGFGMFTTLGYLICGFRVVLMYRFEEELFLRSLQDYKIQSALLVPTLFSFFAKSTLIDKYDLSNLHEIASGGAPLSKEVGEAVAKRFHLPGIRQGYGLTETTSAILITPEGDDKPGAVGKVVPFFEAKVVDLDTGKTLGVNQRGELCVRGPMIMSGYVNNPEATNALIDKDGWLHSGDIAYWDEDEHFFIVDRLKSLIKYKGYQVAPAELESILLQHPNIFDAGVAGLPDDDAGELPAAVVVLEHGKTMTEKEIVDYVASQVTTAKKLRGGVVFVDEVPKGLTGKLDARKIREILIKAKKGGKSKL

[10] = system: Wnt5a (protein binding on small-molecule microarray); assay: small molecules binding Wnt5a protein – biophysical, small-molecule microarray, 635/667 nm fluorescence, primary screen (AID 1142); conditions: 635 nm fluorescence, higher = more signal;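 note: fluorescence read at 667 nm with signal to noise per printed feature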
[11] = ATP-based viability of Huh7 replicon cells – cell-based, CellTiter-Glo luminescence, basal, 48 h, cytotoxicity control for HCV replication inhibitor project, primary screen (AID 1143); conditions: higher = more signal, called active from +8 up or from −8 down;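 note: Huh7 hepatoma cells carrying a hepatitis C replication reporter with no stimulus; test concentration not given here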
[12] = Pseudomonas biofilm growth suppression – PAO1 strain, BacTiter-Glo luminescence, LB-PBS, primary screen (AID 1144); conditions: P. aeruginosa PAO1 biofilm, 12 h, higher = more signal
[13] = basal CRE-LacZ reporter activity in PC12 – cell-based, unstimulated, primary screen (AID 1145); conditions: no forskolin, luminescence, 4.5 h, higher = more signal, called active from +8 up or from −8 down
[14] = forskolin-driven CRE-LacZ activity in PC12 – cell-based, CRE-LacZ reporter, forskolin-stimulated, primary screen (AID 1146); conditions: luminescence, 4.5 h, higher = more signal, called active from +8 up or from −8 down;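 note: PC12 cells with 6xCRE LacZ reporter stimulated by forskolin 10 µM; beta-galactosidase reporter signal reflecting CREB driven transcription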
[15] = molecular target: Streptavidin (Streptomyces avidinii) (UniProt P22629); assay: compounds binding control protein streptavidin – biophysical, small-molecule microarray, 635/667 nm fluorescence, artefact control for SMM compound annotation, primary screen (AID 1147); conditions: higher = more signal;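 note: signal reflects streptavidin binding to arrayed compounds as a control protein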
Streptavidin (Streptomyces avidinii), sequence (P22629 whole entry, looked up): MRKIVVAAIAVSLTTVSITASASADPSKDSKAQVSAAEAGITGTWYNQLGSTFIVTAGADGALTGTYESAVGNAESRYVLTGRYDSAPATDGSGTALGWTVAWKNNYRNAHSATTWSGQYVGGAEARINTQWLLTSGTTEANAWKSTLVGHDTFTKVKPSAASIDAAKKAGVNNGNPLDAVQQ

[16] = probe aInhba binding on compound microarray – biochemical, small-molecule microarray, 635/667 nm fluorescence, primary screen (AID 1148); conditions: higher = more signal;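 note: score merges 667nm spot fluorescence with signal-to-noise for antibody binding to printed compounds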
Torsin-1A (Homo sapiens) [17] = molecular target: Torsin-1A (Homo sapiens) (UniProt O14656); assay: TOR1A wild-type binding on microarray – cell lysate, small-molecule microarray, lysate, 635/667 nm, primary screen (AID 1149); conditions: COS7 hTOR1A-WT lysate, 635 nm fluorescence, higher = more signal
Torsin-1A (Homo sapiens), sequence (O14656 whole entry, looked up): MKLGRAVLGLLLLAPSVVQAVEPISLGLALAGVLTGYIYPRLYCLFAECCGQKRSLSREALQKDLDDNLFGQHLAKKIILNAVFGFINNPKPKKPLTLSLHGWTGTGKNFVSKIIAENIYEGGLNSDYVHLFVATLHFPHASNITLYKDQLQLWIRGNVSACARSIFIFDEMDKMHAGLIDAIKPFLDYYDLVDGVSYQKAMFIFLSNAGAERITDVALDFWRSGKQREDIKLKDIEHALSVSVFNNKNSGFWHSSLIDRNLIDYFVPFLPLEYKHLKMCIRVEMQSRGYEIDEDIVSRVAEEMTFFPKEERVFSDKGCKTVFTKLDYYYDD

Torsin-1A (Homo sapiens) [18] = molecular target: Torsin-1A (Homo sapiens) (UniProt O14656); assay: torsin A mutant lysate binding on microarrays – cell lysate, small-molecule microarray, COS7 lysate, 635/667 nm fluorescence, primary screen (AID 1150); conditions: COS7 hTOR1A mutant lysate, 635 nm fluorescence, higher = more signal;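 note: score pools 667 nm emission and signal to noise measuring lysate protein binding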
[19] = system: Sonic hedgehog protein (Shh); assay: Sonic hedgehog microarray binding compounds – biochemical, small-molecule microarray, 635/667 nm fluorescence, primary screen (AID 1151); conditions: 635 nm fluorescence, higher = more signal;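 note: Shh protein binding to compounds spotted on small-molecule microarray slides; score combines spot fluorescence intensity with signal-to-noise across triplicate slides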

SMILES | composite z-score [1] | composite z-score [2] | composite z-score [3] | composite z-score [4] | composite z-score [5] | composite z-score [6] | z-score [7] | composite z-score (Lefty1) | composite z-score [8] | z-score [9] | composite z-score [10] | z-score [11] | z-score [12] | z-score [13] | z-score [14] | composite z-score [15] | composite z-score [16] | composite z-score (Torsin-1A (Homo sapiens) [17]) | composite z-score (Torsin-1A (Homo sapiens) [18]) | composite z-score [19]
CC(c1ccccc1)C(O)C1C=CC2C(=O)N(C)C(=O)C2N1Nc1ccccc1 (stereo not given) | 1.79 | 1.24 | 0.322 | 1.02 | 0.777 | -0.579 | -0.0184 | -0.17 | 1.21 | 0.206 (inactive) | 0.462 | 0.481 (inactive) | -0.0225 (inactive) | 0.0535 (inactive) | -0.0744 (inactive) | 1.62 | 0.562 | 0.112 | 0.299 | -0.353
CCCCC(CC)C(O)C1C=CC2C(=O)N(C)C(=O)C2N1Nc1ccccc1 (stereo not given) | 1.51 | 1.21 | 0.592 | 0.852 | 0.22 | -0.364 | 0.665 | -0.118 | 0.795 | 0.546 (inactive) | 0.122 | 0.136 (inactive) | -0.152 (inactive) | -0.14 (inactive) | 0.184 (inactive) | 0.454 | 0.017 | -0.111 | 0.254 | -0.76
CCCC=C(CCC)[C@@H](NS(=O)(=O)CC12CCC(CC1=O)C2(C)C)c1ccc(C(=O)OC)cc1 (stereo not given in full) | 1.33 | 0.71 | 0.187 | 0.0749 | 0.107 | -0.056 | 0.237 | 0.134 | 0.301 | 2.15 (inactive) | 0.0202 | -0.816 (inactive) | -1.06 (inactive) | -0.572 (inactive) | 0.0711 (inactive) | 0.333 | 0.361 | 0.924 | 0.792 | 0.31
CCCC=C(CCC)[C@@H](NC(=O)c1cccs1)c1ccc(C(=O)OC)cc1 | 0.196 | 0.741 | 0.205 | 0.686 | 0.816 | 1.13 | 0.733 | -0.223 | -0.119 | 2.23 (inactive) | 0.535 | -0.268 (inactive) | -0.473 (inactive) | -0.951 (inactive) | 0.158 (inactive) | 0.373 | 0.375 | 0.657 | 0.183 | -0.83
O=C(NCCN1CCOCC1)[C@@H]1c2ccccc2C(=O)N(C2Cc3ccccc3C2)[C@H]1c1ccc(CO)cc1 | 3.03 | 1.08 | 0.306 | 0.739 | -0.506 | 0.082 | 2.55 | -0.724 | -0.0583 | -1.16 (inactive) | -0.136 | -1.59 (inactive) | -0.264 (inactive) | 0.118 (inactive) | -1.42 (inactive) | -0.456 | -0.0509 | 1.3 | 0.966 | 0.105
COCC(=C=CC[C@H](O)c1ccc(CO)o1)CCO | 1.28 | 0.58 | 0.646 | 0.501 | 1.3 | 1.14 | 0.0889 | 0.915 | 0.277 | -0.561 (inactive) | 0.181 | -0.25 (inactive) | 0.308 (inactive) | 1.51 (inactive) | -0.255 (inactive) | 0.141 | -0.003 | 0.494 | 0.246 | 1.99
C#CCN([C@@H](Cc1ccccc1)C(=O)OC)[C@@H](/C=C/C1CC1)[C@H](O)Cc1ccccc1 | -0.429 | -0.515 | -0.157 | -0.873 | 0.722 | -0.0248 | 3.45 | 0.166 | 0.0211 | 0.412 (inactive) | -0.476 | -3.22 (inactive) | 0.398 (inactive) | 1.67 (inactive) | -0.0949 (inactive) | -0.676 | -0.157 | 0.239 | -0.211 | 0.314
COc1ccc([Si](C)(C)[C@@H]2[C@@H](CC(=O)N(CCO)Cc3ccccc3)O[C@]3(C(=O)N(Cc4cccc(N5CCCCC5=O)c4)c4ccccc43)[C@H]2C)cc1 | 0.112 | 0.869 | 0.518 | -0.451 | 1.15 | 0.361 | -0.171 | 1.46 | 0.349 | 0.151 (inactive) | 0.585 | -4.76 (inactive) | -0.952 (inactive) | 0.716 (inactive) | 0.708 (inactive) | -0.402 | 0.187 | 0.961 | 0.706 | 2.06
CCCNC(=O)[C@@H]1c2ccccc2C(=O)N(Cc2ccc(OC(F)(F)F)cc2)[C@H]1c1ccc(CO)cc1 | 0.0772 | 0.907 | -0.0662 | 0.368 | 0.887 | 0.908 | 1.93 | -0.0534 | 0.0988 | 0.283 (inactive) | 0.474 | -0.88 (inactive) | 0.256 (inactive) | -0.322 (inactive) | -0.283 (inactive) | -0.127 | -0.0963 | 0.0008 | -0.424 | 0.346
C=CC[C@@]1(C(=O)NCCCOC)N=C(c2ccc(OCCCO)cc2)O[C@@H]1c1ccccc1 | 2.85 | 1.19 | 0.166 | -0.273 | 1.3 | 0.594 | 0.565 | -0.476 | 0.471 | -0.589 (inactive) | 0.452 | -1.92 (inactive) | 0.305 (inactive) | 1.51 (inactive) | -0.68 (inactive) | 0.428 | 0.771 | 0.478 | 1.3 | -0.499
